# Assay results taken from PubChem BioAssay (Tox21).
# Inconclusive results are not listed. Where a structure was tested more than once in an assay, its records may differ in their call. The source made the active and inactive calls. Calls come from the whole dose curve.
# Biological target: Acetylcholinesterase (Homo sapiens) (UniProt P22303)
# Test: Acetylcholinesterase (AChE) small molecule antagonists: colormetric cell-based qHTS assay (AID 1347395); note: nearly all actives have a fitted effect of over 30% in size
# Details: SH-SY5Y cells AChE activity, colorimetric (Ellman); series mostly up to 115 µM; activity, negative = inhibition: at the top concentration
# Outline: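 After overnight attachment at 37 C, SH-SY5Y cells get 30 min compound exposure; detection cocktail (acetylthiocholine, DTNB) then incubates 90 min at 37 C, and absorbance reflects AChE-generated thiocholine.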
# % is set by controls: 0 for no effect and ±100 for the full control effect.
# Acetylcholinesterase (Homo sapiens), sequence (P22303 whole entry, looked up): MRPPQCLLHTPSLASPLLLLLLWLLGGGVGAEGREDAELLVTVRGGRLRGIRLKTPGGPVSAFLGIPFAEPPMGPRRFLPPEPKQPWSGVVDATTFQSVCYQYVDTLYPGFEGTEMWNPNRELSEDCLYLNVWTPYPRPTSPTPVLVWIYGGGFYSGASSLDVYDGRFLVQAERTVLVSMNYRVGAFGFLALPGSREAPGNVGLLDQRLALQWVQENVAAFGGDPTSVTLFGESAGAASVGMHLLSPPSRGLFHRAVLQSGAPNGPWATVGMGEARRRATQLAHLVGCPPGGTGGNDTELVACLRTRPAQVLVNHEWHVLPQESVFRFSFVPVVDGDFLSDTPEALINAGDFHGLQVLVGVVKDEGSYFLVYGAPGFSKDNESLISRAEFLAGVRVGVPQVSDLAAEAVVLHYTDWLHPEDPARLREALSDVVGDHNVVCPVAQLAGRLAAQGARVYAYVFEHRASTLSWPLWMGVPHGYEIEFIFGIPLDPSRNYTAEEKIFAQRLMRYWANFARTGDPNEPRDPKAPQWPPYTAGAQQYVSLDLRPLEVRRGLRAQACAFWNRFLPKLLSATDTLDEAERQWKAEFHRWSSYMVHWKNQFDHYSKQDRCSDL
Compound,"activity, negative = inhibition",Potency
O=C(c1ccc(O)cc1)c1ccc(O)c(O)c1O,5.16% (inactive),
CN(C)c1cccc(O)c1,,inactive
Nc1nc(N)c2nc(-c3ccccc3)c(N)nc2n1,,inactive
CN(C)Cc1cc(C(C)(C)C)c(O)c(C(C)(C)C)c1,-0.8% (inactive),
O=c1cccc[nH]1,-1.07% (inactive),
CCCCCCCCCCCCCCCC(=O)OC(C)C,,inactive
c1cnc(N2CCN(Cc3ccc4c(c3)OCO4)CC2)nc1,-0.067% [at 52.9 µM] (inactive),
CCCCCCCCCCCC[N+](C)(C)CC(=O)[O-],2.1% (inactive),
C=C(CC)C(=O)c1ccc(OCC(=O)O)c(Cl)c1Cl,,inactive
CCCCCC1=CCCC1=O,,inactive
CC(C)(c1cc(Br)c(OCC(Br)CBr)c(Br)c1)c1cc(Br)c(OCC(Br)CBr)c(Br)c1 (stereo unspecified),1% [at 52.9 µM] (inactive),
CC(=O)Nc1ccc(C(=O)CCl)cc1,,inactive
FC(F)(F)c1cccc(Cl)c1,7.07% (inactive),
CCCN(C1CCN(C(=O)C2CCNCC2)CC1)[C@@H]1CCc2ccc(OC)cc2C1,3.41% (inactive),
CCCCCCC(O)CCOC(C)=O (stereo unspecified),-0.265% [at 300 µM] (inactive),
O=C1c2cccc3c2[C@H](CCC3)CN1[C@@H]1CN2CCC1CC2,-0.16% [at 52.9 µM] (inactive),
CN(C)C(=O)NC1(c2ccccc2)CCN(CCC[C@]2(c3ccc(Cl)c(Cl)c3)CCCN(C(=O)c3ccccc3)C2)CC1,-4.11% [at 23.6 µM] (inactive),
Cc1ccc(S(=O)(=O)NCl)cc1,,inactive
CCCCCC(C)=O,,inactive
COc1ccc(OC)cc1,,inactive
Clc1nc(C(Cl)(Cl)Cl)c(Cl)c(Cl)c1Cl,-0.767% (inactive),

# Biological target: Acetylcholinesterase (Homo sapiens) (UniProt P22303)
# Test: Acetylcholinesterase (AChE) small molecule antagonists: enzyme-based qHTS assay (AID 1347397); note: nearly all actives have a fitted effect of over 55% in size
# Details: Potency: AChE enzyme activity inhibition; outcome: AChE enzyme activity inhibition; series mostly up to 115 µM; activity change, negative = inhibition: at the top concentration
# Outline: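 Enzyme inhibition was scored from DTNB-detected thiocholine formed by recombinant human AChE acting on acetylthiocholine. The 30 min compound preincubation and 10 min substrate reaction were both run at room temperature, with DMSO as vehicle control.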
Compound,"activity change, negative = inhibition",Potency
c1cnccn1,4.83% (inactive),
NC(=O)Cn1c(=O)cc(CCN2CCN(c3nccc4sccc34)CC2)c2ccc(F)cc21,-19.3% (inactive),
CCOC(=O)c1ccc(C)cc1,-0.55% (inactive),
OC[C@H]1O[C@H](O[C@]2(CCl)O[C@H](CCl)[C@@H](O)[C@@H]2O)[C@H](O)[C@@H](O)[C@H]1Cl,,inactive
CC(Oc1cc(Cl)ccc1Cl)C(=O)O (stereo unspecified),0.387% (inactive),
CCc1cc2cc(OC)c(OC)cc2c(Cc2ccccc2)n1,-4.94% [at 53 µM] (inactive),
CCCCN(CCO)CCO,1.32% (inactive),
c1ccc2c(c1)ccc1cc3c(ccc4ccccc43)cc12,,inactive
CCCCCCCCCCCCCCCCO,,inactive
O=S(=O)(O)c1cccc2c(S(=O)(=O)O)cccc12,0.242% (inactive),
CCN(CCC#N)c1ccc(N=Nc2ccc([N+](=O)[O-])cc2)cc1,-1.92% (inactive),
O=C(O)CN(CCCN(CC(=O)O)CC(=O)O)CC(=O)O,4.89% [at 23.6 µM] (inactive),
CCCCCCC(C)(C)C(=O)O,-0.779% (inactive),
CC(C)(C)c1cc(CCC(=O)OCC(COC(=O)CCc2cc(C(C)(C)C)c(O)c(C(C)(C)C)c2)(COC(=O)CCc2cc(C(C)(C)C)c(O)c(C(C)(C)C)c2)COC(=O)CCc2cc(C(C)(C)C)c(O)c(C(C)(C)C)c2)cc(C(C)(C)C)c1O,0.474% [at 53 µM] (inactive),
CC(=O)c1ccc(C)cc1,-0.645% (inactive),
CCc1cccc(O)c1,,inactive
Cc1nn(C)c(Oc2ccccc2)c1/C=N/OCc1ccc(C(=O)OC(C)(C)C)cc1,-1.66% (inactive),
COc1ccc(C(Cl)=C(c2ccc(OC)cc2)c2ccc(OC)cc2)cc1,,inactive
c1ccc(OCCOc2ccccc2)cc1,,inactive
O=C(c1ccc(O)cc1)c1ccc(O)c(O)c1O,-7.95% (inactive),

Compound,"activity change, negative = inhibition",Potency
CN(C)c1cccc(O)c1,,inactive
Nc1nc(N)c2nc(-c3ccccc3)c(N)nc2n1,,inactive
CN(C)Cc1cc(C(C)(C)C)c(O)c(C(C)(C)C)c1,0.785% (inactive),
O=c1cccc[nH]1,0.681% (inactive),
CCCCCCCCCCCCCCCC(=O)OC(C)C,,inactive
c1cnc(N2CCN(Cc3ccc4c(c3)OCO4)CC2)nc1,-0.507% [at 53 µM] (inactive),
CCCCCCCCCCCC[N+](C)(C)CC(=O)[O-],-0.774% (inactive),
C=C(CC)C(=O)c1ccc(OCC(=O)O)c(Cl)c1Cl,,inactive
CCCCCC1=CCCC1=O,-1.24% (inactive),
CC(C)(c1cc(Br)c(OCC(Br)CBr)c(Br)c1)c1cc(Br)c(OCC(Br)CBr)c(Br)c1 (stereo unspecified),-3.41% [at 53 µM] (inactive),
CC(=O)Nc1ccc(C(=O)CCl)cc1,,inactive
FC(F)(F)c1cccc(Cl)c1,-0.682% (inactive),
CCCN(C1CCN(C(=O)C2CCNCC2)CC1)[C@@H]1CCc2ccc(OC)cc2C1,-0.696% (inactive),
CCCCCCC(O)CCOC(C)=O (stereo unspecified),-1.24% [at 300 µM] (inactive),
O=C1c2cccc3c2[C@H](CCC3)CN1[C@@H]1CN2CCC1CC2,-1.39% [at 53 µM] (inactive),
CN(C)C(=O)NC1(c2ccccc2)CCN(CCC[C@]2(c3ccc(Cl)c(Cl)c3)CCCN(C(=O)c3ccccc3)C2)CC1,0.197% [at 23.6 µM] (inactive),
Cc1ccc(S(=O)(=O)NCl)cc1,,inactive
CCCCCC(C)=O,,inactive
COc1ccc(OC)cc1,,inactive
Clc1nc(C(Cl)(Cl)Cl)c(Cl)c(Cl)c1Cl,-1.03% (inactive),

# Biological target: Acetylcholinesterase (Homo sapiens) (UniProt P22303)
# Test: Acetylcholinesterase (AChE) small molecule antagonists: fluorescence cell-based qHTS assay (AID 1347398); note: nearly all actives have a fitted effect of over 50% in size; note: potency is the fitted concentration of half-maximal effect
# Details: SH-SY5Y cells; Potency: AChE activity; outcome: AChE activity; series mostly up to 115 µM; activity change, negative = inhibition: at the top concentration
# Outline: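 Endogenous acetylcholinesterase of SH-SY5Y neuroblastoma cells is measured in situ. After overnight attachment and 30 min compound exposure, cells receive acetylthiocholine and Thiolite Green; fluorescence is read after 40 min at room temperature.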
Compound,"activity change, negative = inhibition",Potency
c1cnccn1,4.16% (inactive),
NC(=O)Cn1c(=O)cc(CCN2CCN(c3nccc4sccc34)CC2)c2ccc(F)cc21,,35.6 µM (active)
CCOC(=O)c1ccc(C)cc1,-3.06% (inactive),
OC[C@H]1O[C@H](O[C@]2(CCl)O[C@H](CCl)[C@@H](O)[C@@H]2O)[C@H](O)[C@@H](O)[C@H]1Cl,,inactive
CC(Oc1cc(Cl)ccc1Cl)C(=O)O (stereo unspecified),-3.26% (inactive),
CCc1cc2cc(OC)c(OC)cc2c(Cc2ccccc2)n1,-17.9% [at 53.7 µM] (inactive),
CCCCN(CCO)CCO,-1.48% (inactive),
c1ccc2c(c1)ccc1cc3c(ccc4ccccc43)cc12,,inactive
CCCCCCCCCCCCCCCCO,,inactive
O=S(=O)(O)c1cccc2c(S(=O)(=O)O)cccc12,-0.451% (inactive),
CCN(CCC#N)c1ccc(N=Nc2ccc([N+](=O)[O-])cc2)cc1,1.3% (inactive),
O=C(O)CN(CCCN(CC(=O)O)CC(=O)O)CC(=O)O,3.08% [at 23.8 µM] (inactive),
CCCCCCC(C)(C)C(=O)O,0.321% (inactive),
CC(C)(C)c1cc(CCC(=O)OCC(COC(=O)CCc2cc(C(C)(C)C)c(O)c(C(C)(C)C)c2)(COC(=O)CCc2cc(C(C)(C)C)c(O)c(C(C)(C)C)c2)COC(=O)CCc2cc(C(C)(C)C)c(O)c(C(C)(C)C)c2)cc(C(C)(C)C)c1O,0.526% [at 53.7 µM] (inactive),
CC(=O)c1ccc(C)cc1,0.573% (inactive),
CCc1cccc(O)c1,,inactive
Cc1nn(C)c(Oc2ccccc2)c1/C=N/OCc1ccc(C(=O)OC(C)(C)C)cc1,-5.99% (inactive),
COc1ccc(C(Cl)=C(c2ccc(OC)cc2)c2ccc(OC)cc2)cc1,,inactive
c1ccc(OCCOc2ccccc2)cc1,,inactive
O=C(c1ccc(O)cc1)c1ccc(O)c(O)c1O,-10.1% (inactive),

Compound,"activity change, negative = inhibition",Potency
CN(C)c1cccc(O)c1,,inactive
Nc1nc(N)c2nc(-c3ccccc3)c(N)nc2n1,,inactive
CN(C)Cc1cc(C(C)(C)C)c(O)c(C(C)(C)C)c1,-0.888% (inactive),
O=c1cccc[nH]1,0.262% (inactive),
CCCCCCCCCCCCCCCC(=O)OC(C)C,,inactive
c1cnc(N2CCN(Cc3ccc4c(c3)OCO4)CC2)nc1,-8.29% [at 53.7 µM] (inactive),
CCCCCCCCCCCC[N+](C)(C)CC(=O)[O-],5.24% (inactive),
C=C(CC)C(=O)c1ccc(OCC(=O)O)c(Cl)c1Cl,,inactive
CCCCCC1=CCCC1=O,,22.9 µM (active) and inactive
CC(C)(c1cc(Br)c(OCC(Br)CBr)c(Br)c1)c1cc(Br)c(OCC(Br)CBr)c(Br)c1 (stereo unspecified),-2.63% [at 53.7 µM] (inactive),
CC(=O)Nc1ccc(C(=O)CCl)cc1,,inactive
FC(F)(F)c1cccc(Cl)c1,1.47% (inactive),
CCCN(C1CCN(C(=O)C2CCNCC2)CC1)[C@@H]1CCc2ccc(OC)cc2C1,1.58% (inactive),
CCCCCCC(O)CCOC(C)=O (stereo unspecified),0.968% [at 293 µM] (inactive),
O=C1c2cccc3c2[C@H](CCC3)CN1[C@@H]1CN2CCC1CC2,-1.47% [at 53.7 µM] (inactive),
CN(C)C(=O)NC1(c2ccccc2)CCN(CCC[C@]2(c3ccc(Cl)c(Cl)c3)CCCN(C(=O)c3ccccc3)C2)CC1,-16% [at 23.8 µM] (inactive),
Cc1ccc(S(=O)(=O)NCl)cc1,,inactive
CCCCCC(C)=O,,inactive
COc1ccc(OC)cc1,,inactive
Clc1nc(C(Cl)(Cl)Cl)c(Cl)c(Cl)c1Cl,1.29% (inactive),
